Screening data (PubChem BioAssay)
PLK1 PBD inh = blocks phosphopeptide binding to human PLK1 polo-box domain; Plk1 PBD binding of FITC phosphopeptide, fluorescence polarization; Potency, µM, for the others: max response, negative = inhibition, actives largely listed as inhibitors; 360,000 tested, 2.8% active; AID 720504; also: series mostly up to about 57 µM; % is scaled to controls: 0 for no effect and ±100 for the full control effect; nearly all actives have a fitted effect of over 65% in size
ALOX12 inh = blocks human arachidonate 12S-lipoxygenase; P18054; purified 12hLO, xylenol orange hydroperoxide absorbance; Potency, µM (highest dose often 108 µM), for inactives: at the highest dose activity change, negative = inhibition, usual class: inhibitors; 580,000 tested, 1.1% active; AID 1671190; also: % is scaled to controls: 0 for no effect and ±100 for the full control effect
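Purified human 12hLO at 150 nM in 25 mM Hepes, 0.01% Triton X-100, pH 7.0, preincubated 15 min at room temperature with compound. Reaction started with 40 uM arachidonic acid, 30 min at room temperature. Hydroperoxide measured by Fe-xylenol orange, 573/405 nm absorbance ratio.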
BAZ2B inh = inhibitors of human BAZ2B bromodomain; AlphaScreen BAZ2B-H3K14Ac peptide displacement; AID 504333; Potency, µM (highest dose often 114 µM), for inactives: at the highest dose activity change, negative = inhibition, most hits filed as inhibitors; 360,000 tested, 4.4% active; Q9UIF8; also: % is scaled to controls: 0 for no effect and ±100 for the full control effect; nearly all actives have a fitted effect of over 60% in size
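AlphaScreen displacement: compounds (up to 110uM) incubated 30 min at room temperature with a preformed 50 nM BAZ2B/50 nM biotinylated H3K14Ac peptide complex in PBS pH 7.4 with Tween-20. Donor and acceptor beads at 10 ug/mL final added, 20 min light-protected before reading.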
HP1b chromo inh = HP1-beta chromodomain-methylated histone interaction inhibition. P83916. Potency, µM (top dose mostly 114 µM), for the others: top-dose activity change, negative = inhibition, usual class: inhibitors. AID 540317. 390,000 tested, 0.56% active. AlphaScreen HP1-beta / biotin-H3K9me3 peptide binding; also: nearly all actives have a fitted effect of over 70% in size
Target sequence (P83916 whole entry, looked up): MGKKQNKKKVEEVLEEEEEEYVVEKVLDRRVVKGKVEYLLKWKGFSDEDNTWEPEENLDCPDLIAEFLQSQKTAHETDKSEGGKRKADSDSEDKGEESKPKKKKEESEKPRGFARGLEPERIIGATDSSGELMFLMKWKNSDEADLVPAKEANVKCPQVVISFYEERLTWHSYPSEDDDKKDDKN
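Compound inhibition of the preformed complex between 50 nM HP1-beta and 50 nM biotinylated H3K9me3 peptide was read by AlphaScreen. Buffer was PBS pH 7.4 with 0.01% Tween-20. Incubations ran 30 min at room temperature, with 10 ug/mL donor/acceptor beads.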
JMJD2A Tudor inh = blocks the human JMJD2A Tudor domain; 390,000 tested, 4.4% active; O75164; AlphaScreen JMJD2A-Tudor / H3K4me3 peptide binding; Potency, µM (titrated, usually from 114 µM), for inactives: at the highest dose activity change, negative = inhibition, actives largely listed as inhibitors; also: % is scaled to controls: 0 for no effect and ±100 for the full control effect; nearly all actives have a fitted effect of over 50% in size
G9a inh = G9a (human) methyltransferase inhibition; Q96KQ7; G9a H3K9 monomethylation, AlphaScreen, 2 h; Potency, µM (series often up to 102 µM), for the others: at the highest dose activity, negative = inhibition, actives largely listed as inhibitors; 350,000 tested, 8.8% active; also: % is scaled to controls: 0 for no effect and ±100 for the full control effect; nearly all actives have a fitted effect of over 75% in size
Target sequence (Q96KQ7 913-1193 limits assumed): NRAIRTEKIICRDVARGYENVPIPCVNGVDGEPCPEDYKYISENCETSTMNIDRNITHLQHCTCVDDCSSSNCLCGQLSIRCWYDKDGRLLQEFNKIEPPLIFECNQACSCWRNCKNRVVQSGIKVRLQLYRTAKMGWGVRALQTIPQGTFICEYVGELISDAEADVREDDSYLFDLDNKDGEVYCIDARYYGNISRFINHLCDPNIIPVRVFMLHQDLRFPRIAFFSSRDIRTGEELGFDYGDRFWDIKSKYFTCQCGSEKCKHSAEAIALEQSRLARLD
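Step 1: enzyme (final 20 nM) with compound, 15 min RT. Step 2: substrate peptide 500 nM and SAM 20 uM, 2 h RT. Step 3: anti-H3K9me1 antibody and AlphaScreen beads, 10 min, then plate read.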
Active calls of the source: *; ? = inconclusive; nt = not tested or not shown; [ ] = another dose, or the depositor's remark. Shown are actives, neighbours in structure and some others; about 9% of the full set was active somewhere. Calls follow the shape of the dose curve; as a rule, active = well fitted curve in the direction sought with a large enough effect; inconclusive = small, poorly fitted or top-dose-only effect, or another doubt; inactive = no such curve, though single readings can be large; an effect the other way counts as inactive or inconclusive. Potency is read from the fitted curve at half-maximal effect.

SMILES	PLK1 PBD inh	ALOX12 inh	BAZ2B inh	HP1b chromo inh	JMJD2A Tudor inh	G9a inh
CC(=O)NC(=O)COC(=O)c1ccc2ncsc2c1	-11.1%	0.0%	7.6%	37.8%	-15.5%	56.2µM*
CN(C)CCCOc1ccc2c(c1)Sc1ccccc1CC2=O	-16.5%	-8.1%	12.6%	16.0%	-18.8%	-26.7%[59 µM]
Cc1sc(NC(=O)C2CCCCC2C(=O)O)c(C(N)=O)c1-c1ccc(C(C)(C)C)cc1 (stereo not given)	21.2µM*	-6.7%	?	-30.7%	-19.3%	nt
Cc1[nH]n(-c2ccccc2)c(=O)c1C=Nc1ccc2[nH]c(=O)[nH]c2c1	-14.4%	-9.6%	1.9%	24.3%	-2.1%	?
Cc1cc(O)c(-c2n[nH]c3c2C(c2cccc(O)c2)N(Cc2cccnc2)C3=O)cc1Cl (stereo not given)	-7.6%	?	-23.1%	?	-16.7%	-45.8%[12.7 µM]
O=C(NCc1ccco1)C1CC(c2ccccc2C(F)(F)F)=NO1 (stereo not given)	-13.0%	-12.2%	-1.3%	33.1%	-11.8%	5.8%[59 µM]
COc1ccc(OC(C)C(=O)NC(C)c2ccccc2)cc1 (stereo not given)	-2.6%	?	11.1%	62.1%	-11.4%	27.7%
O=C(CN1CCCN(S(=O)(=O)c2ccc(F)cc2)CC1)Nc1cccc(F)c1	-7.6%	-23.1%	0.1%	41.9%	-13.1%	31.6µM*
Cc1ccc(C(=O)NCc2ccncc2)c(C)c1	nt	11.8%	nt	nt	nt	nt
Cc1nn2cc(-c3ccc(Cl)cc3)nc2s1	-3.0%	0.0%	12.6%	22.3%	-14.6%	-15.9%[12.7 µM]
ClC1(Cl)CC1CSc1nc2ccccc2[nH]1 (stereo not given)	-7.7%	-12.4%	1.6%	22.9%	-7.8%	-33.8%
COc1cc(/C=N/N(C)C)cc(Br)c1O	-10.3%	-5.7%	-32.0%	13.1%	-27.5%	14.1µM*
COc1ccc(-c2csc(Nc3ccccn3)n2)cc1OC	-12.0%	?	44.7µM*	-24.6%	?	50.1µM*
CN(C)CCCN(C(=O)c1ccc(S(=O)(=O)N2CCCCCC2)cc1)c1nc2cc3c(cc2s1)OCO3	-4.1%	?	nt	nt	nt	nt
CCN(Cc1ccccc1)C(=O)Cn1ccn2nc3c(c2c1=O)CCCC3	nt	5.7%	nt	nt	nt	nt
COc1ccccc1CC(=O)Nc1ccc2nc(Nc3cccc(C(F)(F)F)c3)cc(C)c2c1	nt	-0.6%	6.4%	38.9%	-3.0%	9.2%[59 µM]
Clc1ccccc1CN1CCN(/N=C/C=C\c2ccco2)CC1	-14.6%	?	39.8µM*	44.7µM*	?	35.5µM*
CCc1cc2c(nc1CC)CCN(CC/C(C)=N/O[C@@H](C)c1cc(-c3c(C)cc(C)cc3C)no1)C2	nt	nt	?	nt	nt	35.5µM*
O=C(/C=C/c1ccc([N+](=O)[O-])cc1)Nc1ncc([N+](=O)[O-])s1	-24.7%	0.0%	35.5µM*	9.5%	-30.6%	50.1µM*
CC(=O)c1cccc(N2C(=NC(=O)COc3ccccc3)SC3CS(=O)(=O)CC32)c1 (stereo not given)	23.8µM*	-4.7%	-19.3%	17.8%	?	12.8%
O=C1c2cccc(Sc3ccccc3)c2C(=O)c2c(Sc3ccccc3)cccc21	-7.5%	0.0%	15.8µM*	7.94µM*	3.16µM*	1µM*
Cc1ccccc1-c1nc(NCc2cccnc2)c2ccccc2n1	nt	28.2µM*	nt	nt	nt	nt
CCN(CC)C(=O)CSc1nc2c(sc(=S)n2-c2ccccc2OC)c(=O)n1-c1ccccc1	-11.8%	14.0%	-17.0%	1.2%	-30.8%	-36.7%
COc1ccc(C(=O)OCC(=O)c2cc(OC)ccc2OC)c(OC)c1	-0.6%	0.0%	11.4%	43.5%	-1.1%	3.6%
COc1ccc(N2C(N)=C(C#N)C(c3cccnc3)C3=C2CC(C)(C)CC3=O)cc1 (stereo not given)	-20.1%	?	-4.5%	44.3%	-21.9%	11.2µM*
S=c1[nH]nc(-c2cccnc2)n1-c1ccccc1	-7.3%	-25.5%	-29.7%	21.1%	7.94µM*	1.58µM*
CCc1ccc(OCC(=O)OCC(=O)c2ccc3c(c2)NC(=O)CO3)cc1	3.7%	-41.3%[57.4 µM]	6.9%	40.8%	-27.0%	9.9%
